Assay [1] concerns the target Dual specificity protein kinase CLK3 (Homo sapiens) (UniProt P49761). Particulars: at 1 µM.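 Further: each value is the mean inhibition of CLK3.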
For assay [2], the target named is Dual specificity tyrosine-phosphorylation-regulated kinase 1A (Homo sapiens) (UniProt Q13627). Particulars: at 0.1 µM.
For assay [3] the target is unchanged. To be noted: at 1 µM.
In assay [4] the target is Dual specificity tyrosine-phosphorylation-regulated kinase 1B (Homo sapiens) (UniProt Q9Y463). Particulars: at 0.1 µM.
Chain of Dual specificity tyrosine-phosphorylation-regulated kinase 1B (Homo sapiens) (Q9Y463 whole entry, looked up): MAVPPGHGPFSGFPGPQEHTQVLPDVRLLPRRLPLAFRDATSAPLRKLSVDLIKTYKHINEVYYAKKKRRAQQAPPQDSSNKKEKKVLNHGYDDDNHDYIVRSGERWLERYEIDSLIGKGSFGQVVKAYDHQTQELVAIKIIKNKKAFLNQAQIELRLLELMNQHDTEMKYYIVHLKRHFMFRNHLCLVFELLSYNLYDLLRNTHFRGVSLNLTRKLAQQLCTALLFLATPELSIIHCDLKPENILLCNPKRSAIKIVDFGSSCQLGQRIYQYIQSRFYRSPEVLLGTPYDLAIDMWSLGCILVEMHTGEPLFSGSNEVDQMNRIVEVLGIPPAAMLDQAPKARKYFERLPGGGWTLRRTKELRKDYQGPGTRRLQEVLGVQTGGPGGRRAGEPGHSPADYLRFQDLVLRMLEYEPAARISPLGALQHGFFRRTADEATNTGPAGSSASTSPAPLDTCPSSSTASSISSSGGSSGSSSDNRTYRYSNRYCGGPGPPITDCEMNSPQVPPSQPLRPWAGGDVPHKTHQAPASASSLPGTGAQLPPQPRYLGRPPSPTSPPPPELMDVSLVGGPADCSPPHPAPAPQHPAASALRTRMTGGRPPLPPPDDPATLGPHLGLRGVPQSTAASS
For assay [5] the target is unchanged. Particulars: at 1 µM.
The target of assay [6] is T1, Dual specificity tyrosine-phosphorylation-regulated kinase 2 (Homo sapiens) (UniProt Q92630).
T1 sequence (whole entry): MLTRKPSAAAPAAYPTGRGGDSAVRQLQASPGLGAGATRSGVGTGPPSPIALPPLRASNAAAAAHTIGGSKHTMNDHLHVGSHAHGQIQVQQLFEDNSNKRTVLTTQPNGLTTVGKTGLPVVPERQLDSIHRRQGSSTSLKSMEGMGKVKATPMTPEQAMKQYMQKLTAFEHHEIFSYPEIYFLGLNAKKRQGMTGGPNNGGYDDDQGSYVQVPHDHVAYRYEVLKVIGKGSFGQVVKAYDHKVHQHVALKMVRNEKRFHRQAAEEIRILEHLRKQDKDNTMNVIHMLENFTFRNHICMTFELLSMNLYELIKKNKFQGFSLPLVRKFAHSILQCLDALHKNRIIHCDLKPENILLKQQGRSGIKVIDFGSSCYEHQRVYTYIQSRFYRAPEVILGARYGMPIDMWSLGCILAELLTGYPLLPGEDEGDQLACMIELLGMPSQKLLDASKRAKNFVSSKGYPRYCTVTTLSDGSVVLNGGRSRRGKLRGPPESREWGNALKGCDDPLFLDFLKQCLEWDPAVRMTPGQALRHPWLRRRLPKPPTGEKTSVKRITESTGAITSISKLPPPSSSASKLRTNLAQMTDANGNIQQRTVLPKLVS
To be noted: at 0.1 µM.

The target in assay [7] is T1, Dual specificity tyrosine-phosphorylation-regulated kinase 2 (Homo sapiens). To be noted: at 1 µM.
For assay [8], the target named is Glycogen synthase kinase-3 alpha (Homo sapiens) (UniProt P49840). Particulars: at 0.1 µM.
Chain of Glycogen synthase kinase-3 alpha (Homo sapiens) (P49840 2-483 limits assumed): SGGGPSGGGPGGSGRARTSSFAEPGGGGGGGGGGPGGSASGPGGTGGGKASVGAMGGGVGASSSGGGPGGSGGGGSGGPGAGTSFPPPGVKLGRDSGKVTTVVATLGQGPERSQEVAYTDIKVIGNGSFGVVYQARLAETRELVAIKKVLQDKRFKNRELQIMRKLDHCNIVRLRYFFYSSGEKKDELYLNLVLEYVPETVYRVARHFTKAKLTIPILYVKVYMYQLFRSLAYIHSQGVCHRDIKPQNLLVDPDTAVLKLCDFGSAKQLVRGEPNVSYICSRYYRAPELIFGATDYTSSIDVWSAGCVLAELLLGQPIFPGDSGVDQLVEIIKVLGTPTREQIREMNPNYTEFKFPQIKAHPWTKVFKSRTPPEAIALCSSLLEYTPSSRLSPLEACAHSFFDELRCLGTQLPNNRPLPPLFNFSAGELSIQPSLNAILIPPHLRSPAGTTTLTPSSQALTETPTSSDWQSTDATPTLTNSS
Assay [9] shares this target. To be noted: at 1 µM.
The target in assay [10] is Glycogen synthase kinase-3 beta (Homo sapiens) (UniProt P49841). To be noted: at 0.1 µM.
Chain of Glycogen synthase kinase-3 beta (Homo sapiens) (P49841 whole entry, looked up): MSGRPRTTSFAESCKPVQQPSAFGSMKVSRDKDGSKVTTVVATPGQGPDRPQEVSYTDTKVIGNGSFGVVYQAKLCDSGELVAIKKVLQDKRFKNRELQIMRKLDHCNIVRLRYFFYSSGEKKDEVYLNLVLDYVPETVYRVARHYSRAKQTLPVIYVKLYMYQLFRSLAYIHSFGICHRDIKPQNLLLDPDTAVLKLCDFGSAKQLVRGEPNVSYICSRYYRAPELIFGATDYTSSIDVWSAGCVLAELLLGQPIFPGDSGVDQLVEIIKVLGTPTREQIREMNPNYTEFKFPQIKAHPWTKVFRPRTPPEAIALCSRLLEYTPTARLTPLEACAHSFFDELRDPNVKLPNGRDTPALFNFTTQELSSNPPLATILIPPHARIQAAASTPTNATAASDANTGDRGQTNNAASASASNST
Assay [11] shares this target. To be noted: at 1 µM.
The target of assay [12] is Homeodomain-interacting protein kinase 1 (Homo sapiens) (UniProt Q86Z02). To be noted: at 0.1 µM.
Chain of Homeodomain-interacting protein kinase 1 (Homo sapiens) (Q86Z02 whole entry, looked up): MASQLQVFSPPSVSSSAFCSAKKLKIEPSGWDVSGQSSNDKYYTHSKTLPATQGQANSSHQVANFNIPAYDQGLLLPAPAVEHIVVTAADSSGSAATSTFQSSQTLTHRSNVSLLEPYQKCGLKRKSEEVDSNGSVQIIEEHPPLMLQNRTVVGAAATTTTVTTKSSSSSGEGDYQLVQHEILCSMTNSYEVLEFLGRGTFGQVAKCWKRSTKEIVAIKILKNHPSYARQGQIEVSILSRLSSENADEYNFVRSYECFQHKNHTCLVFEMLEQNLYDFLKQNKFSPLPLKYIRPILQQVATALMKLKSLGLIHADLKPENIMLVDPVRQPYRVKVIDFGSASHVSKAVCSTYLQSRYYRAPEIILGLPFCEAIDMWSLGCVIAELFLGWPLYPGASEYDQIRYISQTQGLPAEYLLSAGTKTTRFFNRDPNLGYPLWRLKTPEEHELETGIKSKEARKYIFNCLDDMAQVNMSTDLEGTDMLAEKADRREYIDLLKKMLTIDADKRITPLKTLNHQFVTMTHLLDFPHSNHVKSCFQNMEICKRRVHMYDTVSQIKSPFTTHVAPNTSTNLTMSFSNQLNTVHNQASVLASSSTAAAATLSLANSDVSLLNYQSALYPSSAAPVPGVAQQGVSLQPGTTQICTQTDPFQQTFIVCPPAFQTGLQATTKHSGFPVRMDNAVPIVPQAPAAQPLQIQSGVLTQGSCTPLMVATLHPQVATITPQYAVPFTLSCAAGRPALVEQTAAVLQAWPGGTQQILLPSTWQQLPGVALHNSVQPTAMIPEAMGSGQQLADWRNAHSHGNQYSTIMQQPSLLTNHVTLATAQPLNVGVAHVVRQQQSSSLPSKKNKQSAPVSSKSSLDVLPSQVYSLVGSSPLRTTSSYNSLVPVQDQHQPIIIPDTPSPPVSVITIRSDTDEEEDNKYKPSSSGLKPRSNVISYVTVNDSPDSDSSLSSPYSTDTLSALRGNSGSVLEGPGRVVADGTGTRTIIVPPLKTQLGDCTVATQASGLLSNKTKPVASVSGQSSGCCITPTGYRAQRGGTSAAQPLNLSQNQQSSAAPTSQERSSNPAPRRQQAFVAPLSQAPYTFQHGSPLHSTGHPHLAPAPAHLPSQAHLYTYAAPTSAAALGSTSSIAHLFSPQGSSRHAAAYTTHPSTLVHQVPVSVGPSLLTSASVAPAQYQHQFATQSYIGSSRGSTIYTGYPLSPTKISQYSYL
Assay [13] shares this target. To be noted: at 1 µM.
For assay [14], the target named is T2, Homeodomain-interacting protein kinase 4 (Homo sapiens) (UniProt Q8NE63).
T2 sequence (whole entry): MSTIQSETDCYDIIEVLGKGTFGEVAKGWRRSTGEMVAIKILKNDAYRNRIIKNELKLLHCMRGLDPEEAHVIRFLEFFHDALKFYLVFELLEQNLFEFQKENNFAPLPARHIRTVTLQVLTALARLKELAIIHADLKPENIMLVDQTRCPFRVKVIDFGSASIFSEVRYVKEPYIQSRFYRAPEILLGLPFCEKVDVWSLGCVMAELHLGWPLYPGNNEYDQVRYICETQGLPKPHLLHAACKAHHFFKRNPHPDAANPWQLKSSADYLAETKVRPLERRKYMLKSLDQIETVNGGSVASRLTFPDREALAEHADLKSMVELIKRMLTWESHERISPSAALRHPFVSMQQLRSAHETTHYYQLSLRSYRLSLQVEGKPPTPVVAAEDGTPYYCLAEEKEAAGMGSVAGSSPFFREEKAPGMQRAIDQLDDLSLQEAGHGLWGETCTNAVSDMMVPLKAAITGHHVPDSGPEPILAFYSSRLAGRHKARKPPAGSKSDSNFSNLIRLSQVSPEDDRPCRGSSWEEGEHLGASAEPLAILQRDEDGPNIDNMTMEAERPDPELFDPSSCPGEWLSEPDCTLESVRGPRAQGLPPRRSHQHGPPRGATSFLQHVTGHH
Particulars: at 0.1 µM.

The target in assay [15] is T2, Homeodomain-interacting protein kinase 4 (Homo sapiens). Particulars: at 1 µM.
The target in assay [16] is Mitogen-activated protein kinase 9 (Homo sapiens) (UniProt P45984). To be noted: at 0.1 µM.
Chain of Mitogen-activated protein kinase 9 (Homo sapiens) (P45984 whole entry, looked up): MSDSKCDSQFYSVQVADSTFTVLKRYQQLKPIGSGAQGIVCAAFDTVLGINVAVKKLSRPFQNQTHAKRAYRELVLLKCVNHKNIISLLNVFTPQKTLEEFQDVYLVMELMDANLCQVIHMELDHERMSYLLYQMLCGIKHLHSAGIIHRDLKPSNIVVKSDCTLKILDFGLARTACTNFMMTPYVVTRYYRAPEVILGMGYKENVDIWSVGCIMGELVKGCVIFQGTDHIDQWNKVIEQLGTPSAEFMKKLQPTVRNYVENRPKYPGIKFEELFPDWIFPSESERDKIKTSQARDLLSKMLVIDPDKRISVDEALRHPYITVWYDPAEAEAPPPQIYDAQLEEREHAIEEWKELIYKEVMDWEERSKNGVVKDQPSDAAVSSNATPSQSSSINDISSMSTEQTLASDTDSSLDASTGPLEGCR
Assay [17] has the same target. To be noted: at 1 µM.
Assay [18] concerns the target Mitogen-activated protein kinase 1 (Homo sapiens) (UniProt P28482). To be noted: at 0.1 µM.
The target is the same in assay [19]. Particulars: at 1 µM.
The target in assay [20] is Mitogen-activated protein kinase 3 (Homo sapiens) (UniProt P27361). Particulars: at 0.1 µM.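 Further: each value is a mean inhibition figure.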
Chain of Mitogen-activated protein kinase 3 (Homo sapiens) (P27361 whole entry): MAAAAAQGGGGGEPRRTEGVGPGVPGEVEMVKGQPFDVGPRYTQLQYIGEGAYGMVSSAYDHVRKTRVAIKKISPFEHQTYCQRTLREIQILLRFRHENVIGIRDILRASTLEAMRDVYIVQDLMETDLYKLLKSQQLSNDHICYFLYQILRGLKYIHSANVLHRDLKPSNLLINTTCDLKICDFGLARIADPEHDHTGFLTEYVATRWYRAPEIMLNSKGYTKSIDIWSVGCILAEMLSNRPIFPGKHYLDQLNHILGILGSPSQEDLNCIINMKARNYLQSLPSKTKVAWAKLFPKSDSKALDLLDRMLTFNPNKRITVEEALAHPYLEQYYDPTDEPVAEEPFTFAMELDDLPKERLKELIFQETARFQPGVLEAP

Molecules are shown by their SMILES.

Chain of Mitogen-activated protein kinase 1 (Homo sapiens) (P28482 whole entry): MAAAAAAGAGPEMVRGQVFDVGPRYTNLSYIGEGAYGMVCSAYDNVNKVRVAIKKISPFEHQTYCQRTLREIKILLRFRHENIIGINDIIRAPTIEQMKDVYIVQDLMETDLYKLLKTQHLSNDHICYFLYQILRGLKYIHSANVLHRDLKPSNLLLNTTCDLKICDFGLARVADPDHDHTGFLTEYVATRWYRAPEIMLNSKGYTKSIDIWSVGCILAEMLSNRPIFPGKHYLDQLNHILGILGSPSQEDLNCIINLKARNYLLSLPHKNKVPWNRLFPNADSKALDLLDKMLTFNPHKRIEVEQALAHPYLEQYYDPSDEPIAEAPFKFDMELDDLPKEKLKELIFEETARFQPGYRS
Chain of Dual specificity protein kinase CLK3 (Homo sapiens) (P49761 whole entry, looked up): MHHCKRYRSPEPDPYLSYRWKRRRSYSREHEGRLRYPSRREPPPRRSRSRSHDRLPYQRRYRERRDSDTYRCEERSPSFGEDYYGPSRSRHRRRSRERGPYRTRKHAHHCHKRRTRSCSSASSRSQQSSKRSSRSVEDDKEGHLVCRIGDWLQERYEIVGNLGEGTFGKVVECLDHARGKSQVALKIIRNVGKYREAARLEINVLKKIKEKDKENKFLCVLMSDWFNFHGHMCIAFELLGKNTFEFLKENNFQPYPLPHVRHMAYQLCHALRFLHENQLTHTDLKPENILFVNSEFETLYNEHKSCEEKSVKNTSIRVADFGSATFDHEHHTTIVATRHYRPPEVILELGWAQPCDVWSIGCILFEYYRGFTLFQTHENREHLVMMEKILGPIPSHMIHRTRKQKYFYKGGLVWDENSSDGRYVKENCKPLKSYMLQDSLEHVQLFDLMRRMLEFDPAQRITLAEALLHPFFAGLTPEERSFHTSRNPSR

In the case of `CCn1c(-c2nonc2N)nc2cnc(Oc3cccc(NC(=O)c4ccc(OCCN5CCOCC5)cc4)c3)cc21`, the inhibition (commonly the drop in the measured response relative to a control, in per cent) in [1] worked out at 1.22%; in assay [2], 0.91%; in assay [3], 4.24%; in assay [4], 0.06%; in assay [5], 0.86%; in [6] it was 3.68%. For the same compound, the inhibition in assay [7] was determined as 5.39%; in assay [8], 13.9%; in assay [9], 56.5%; in assay [10], 10.2%; in assay [11] it was 53.9%; in assay [12], 1.81%. Besides, the inhibition in assay [13] is 11.5%; in assay [14], 0.11%; in assay [15], 10.4%; in [16], 3.93%; in assay [17], 5.85%; in assay [18] it was 3.22%. For the same compound, the inhibition stood at 4.07% in assay [19] and 2.43% in assay [20].
For `Cc1ccc(C(=O)NC2CCCCC2)cc1-c1ccc(C(=O)NCC2CC2)cc1`, the inhibition in assay [1] was 1.19%; in assay [2], 0.7%; in assay [3] it was -0.59%; in assay [4], 0.96%; in [5], 0.46%; in assay [6], 1.77%. Further, the inhibition is 1.81% in [7]; 1.78% in assay [8]; 1.84% in [9]; 1.78% in assay [10]; 0.33% in assay [11]; -0.44% in assay [12]. Moreover, the inhibition in [13] worked out at 1.1%; in assay [14] it was 1.23%; in assay [15] it was 3.16%; in [16], 5.74%; in assay [17], 6.33%; in assay [18] it was 3.78%. In addition, the inhibition in assay [19] was 4.11%; in [20] it was 2.55%.
For the compound `N#Cc1c(NC(=O)c2cccc3ccccc23)sc2c1CCCC2`, the inhibition in assay [1] came to 1.09%; in [2] it was 1.07%; in [3] it was 4.31%; in assay [4] it was 0.47%; in [5], 1.43%; in [6], 1.86%. The inhibition in [7] is 2.69%; in assay [8] it was 5.51%; in assay [9], 6.65%; in [10], 3.72%; in [11] it was 6.89%; in assay [12], -2.43%. Further, the inhibition in assay [13] is 1.91%; in assay [14], -1.01%; in assay [15], 2.45%; in assay [16], 6.07%; in assay [17] it was 25.4%; in assay [18], 2.02%. The inhibition in [19] was 3.91%; in [20] it was -0.53%.
For `CC(=O)Nc1cccc(C#Cc2cncnc2Nc2ccc(OCc3cccc(F)c3)c(Cl)c2)n1`, the inhibition in assay [1] was -0.85%; in [2], -0.63%; in assay [3], -0.35%; in [4], 1.51%; in [5], 2.18%; in assay [6], -0.79%. Moreover, the inhibition is -0.95% in assay [7]; 0.36% in assay [8]; 1.39% in assay [9]; 1.37% in [10]; 3.63% in assay [11]; 1.74% in assay [12]. For the same compound, the inhibition in assay [13] was 3.28%; in assay [14], 0.85%; in [15] it was 1.32%; in assay [16], -0.98%; in assay [17], -1.17%; in assay [18], -0.75%. In addition, the values for the inhibition in [19] and in assay [20] were -1.7% and -0.64%, respectively.
`CCCN1CCC(Oc2cc(Nc3nc(Nc4cccc(F)c4C(N)=O)c4cc[nH]c4n3)c(OC)cc2Cl)CC1`: the inhibition in assay [1] was 1.7%; in [2] it was 2.64%; in assay [3], 25.9%; in [4], 3.49%; in assay [5] it was 27.1%; in [6], -0.2%. Moreover, the inhibition amounted to 0.67% in assay [7]; 3.45% in assay [8]; 9.53% in assay [9]; 3.22% in [10]; 9.38% in [11]; 2.76% in assay [12]. In addition, the inhibition was 18.8% in assay [13]; 3.27% in assay [14]; 24.8% in assay [15]; 1.29% in assay [16]; 2.98% in assay [17]; 0.93% in [18]. The inhibition in [19] was 17.9%; in assay [20], 0.36%.
On to `c1cnn2ncc(-c3ccnc(Nc4ccc5c(c4)OCCO5)n3)c2c1`, for which the inhibition in assay [1] stood at 52%; in assay [2], 79.6%; in assay [3], 87.6%; in assay [4], 80.6%; in assay [5] it was 88.9%; in assay [6], 10.7%. For the same compound, the inhibition in assay [7] was 50.8%; in [8], 75.6%; in assay [9] it was 92.5%; in [10] it was 74.4%; in assay [11], 91%; in assay [12] it was 86.2%. Besides, the inhibition in assay [13] was 93%; in assay [14], 42.3%; in assay [15] it was 79.8%; in [16], 12.8%; in [17] it was 54.4%; in [18], 6.5%. Moreover, the inhibition worked out at 24% in [19] and 6.55% in assay [20].

For the origin of these results see ChEMBL document CHEMBL1961873, “Compounds: GSK PKIS; Assays: Nanosyn kinase panel” (2012).
